This is an account of results in the supplement of paper PMC9801561.

± gives the standard deviation of the averaged measurements.

In test [1] the test system is Escherichia coli Nissle 1917. In words: area under OmniLog respiration curve over 48 h (OmniLog units x h); higher = more growth / nutrient utilisation; extreme values may be limits of the assay. Particulars: incubation: 48 h, 37 °C.
Test [2] has as its system Escherichia coli Nissle 1917. Nature of the test: DuctApe activity index of respiration/growth curve (0 no growth to 9 maximum) (index 0-9); higher = more growth / nutrient utilisation, active = 3 or more; extreme values may be limits of the assay. To be noted: incubation: 48 h, 37 °C.
[3] abbreviates: nutrient role: sole nitrogen source (pyruvate carbon).
[4] abbreviates: nutrient role: sole sulfur source (pyruvate carbon).
The mark [5] stands for this setting: nutrient role: sole phosphorus source (pyruvate carbon).
[6] abbreviates: nutrient role: C-Source, carboxylic acid.
The mark [7] stands for this setting: nutrient role: C-Source, carbohydrate.
The mark [8] stands for this setting: nutrient role: N-Source, inorganic.
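Throughout, for DuctApe activity index of respiration/growth curve (0 no growth to 9 maximum): biolog PM4 phosphorus and sulfur plates, tetrazolium violet dye reduction read in the OmniLog every 15 min, kinetic curves scored by DuctApe, each plate run in triplicate.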

Regarding `NC(=O)NC(N)=O` [Biuret], in test [1] (setting [3]), the “area under OmniLog respiration curve” value worked out at 3650 ± 1400. In addition, the DuctApe activity index in test [2] (setting [3]) is 5 (active).
As for `Nc1ccc(S(=O)(=O)O)cc1` [p-Aminobenzene Sulfonic acid], in test [1] (setting [4]), the “area under OmniLog respiration curve” value came out at 550 ± 470. The DuctApe activity index in test [2] (setting [4]) was 0 (inactive).
Turning to `O=P(O)(O)O` [Phosphate], in test [1] (setting [5]), the “area under OmniLog respiration curve” value came to 9750 ± 430. In addition, the DuctApe activity index in test [2] (setting [5]) was 9 (active).
Consider `C[N+](C)(C)CC(O)CC(=O)[O-]` (racemic) [D,L-Carnitine], for which the “area under OmniLog respiration curve” value in test [1] (setting [6]) amounted to 5.03 ± 0.54. Moreover, the DuctApe activity index in test [2] (setting [6]) was 0 (inactive).
For the compound `OC[C@@H](O)[C@@H](O[C@H]1O[C@H](CO)[C@@H](O)[C@H](O)[C@H]1O)[C@H](O)[C@@H](O)CO` [Maltitol], the “area under OmniLog respiration curve” value in test [1] (setting [7]) was found to be 4.72. For the same compound, in test [2] (setting [7]), the DuctApe activity index was 0 (inactive).
On to `C[C@H](N)C(=O)N[C@@H](CCC(N)=O)C(=O)O`, for which the “area under OmniLog respiration curve” value in test [1] (setting [3]) was found to be 8550 ± 1600. Besides, the DuctApe activity index in test [2] (setting [3]) is 8 (active).
On to `OC[C@H]1OC(O)[C@H](O)[C@@H](O)[C@@H]1O` (stereo partly drawn) [a-D-Glucose], for which, in test [1] (setting [7]), the “area under OmniLog respiration curve” value stood at 7320 ± 620. In addition, the DuctApe activity index in test [2] (setting [7]) is 7.67 (active).
For the compound `O=NO` [Nitrite], the “area under OmniLog respiration curve” value in test [1] (setting [8]) was 122 ± 150. Moreover, in test [2] (setting [8]), the DuctApe activity index was 0.667 (inactive).
As for `CC(O)C(N)=O` (racemic) [DL-Lactamide], in test [1] (setting [3]), the “area under OmniLog respiration curve” value amounted to 57 ± 91. Also, in test [2] (setting [3]), the DuctApe activity index is 0 (inactive).
As to `OC[C@H]1O[C@H](OC[C@H]2OC(O)[C@H](O)[C@@H](O)[C@@H]2O)[C@H](O)[C@@H](O)[C@H]1O` (stereo partly drawn) [D-Melibiose], the “area under OmniLog respiration curve” value in test [1] (setting [7]) stood at 7880 ± 1000. For the same compound, the DuctApe activity index in test [2] (setting [7]) was 7.67 (active).
Consider `N[C@@H]1[C@@H](O)[C@H](O)[C@@H](COP(=O)(O)O)O[C@@H]1O` [D-Glucosamine-6-Phosphate], for which the “area under OmniLog respiration curve” value in test [1] (setting [5]) is 9120 ± 620. The DuctApe activity index in test [2] (setting [5]) was 8.67 (active).
With `C[C@H](N)C(=O)N[C@@H](CC(=O)O)C(=O)O`, in test [1] (setting [3]), the “area under OmniLog respiration curve” value turned out to be 9150 ± 1000. Moreover, the DuctApe activity index in test [2] (setting [3]) is 8.67 (active).
In the same order, the values of `NCCCCCC(=O)O` [e-Amino-N-Caproic acid] are 1240 ± 1000 and 2.33 (inactive).
Regarding `O=P(O)(O)OC[C@H]1OC(O)[C@@H](O)[C@@H](O)[C@@H]1O` (stereo partly drawn) [D-Mannose-6-Phosphate], the “area under OmniLog respiration curve” value in test [1] (setting [5]) amounted to 8540 ± 570. Also, the DuctApe activity index in test [2] (setting [5]) is 8.33 (active).
On the same counts, the results for `O=P(O)(O)OP(=O)(O)O` [Pyrophosphate] are 9320 ± 480 and 9 (active).
For the compound `CC1OC(O)C(O)C(O)C1O` [L-Fucose], the “area under OmniLog respiration curve” value in test [1] (setting [7]) was 7650 ± 700. The DuctApe activity index in test [2] (setting [7]) is 7.67 (active).
For the compound `Nc1nc2c(ncn2[C@@H]2O[C@H](CO)[C@@H](O)[C@H]2O)c(=O)[nH]1` [Guanosine], the “area under OmniLog respiration curve” value in test [1] (setting [3]) is 442 ± 580. In test [2] (setting [3]), the DuctApe activity index is 0.333 (inactive).
On to `CCC(C)N` (configuration not stated) [sec-Butylamine], for which the “area under OmniLog respiration curve” value in test [1] (nutrient role: C-Source, amine) came to 5.72 ± 1.7. The DuctApe activity index in test [2] (nutrient role: C-Source, amine) was 0 (inactive).
As for `O=P(O)(O)OC(CO)CO` [b-Glycerol Phosphate], the “area under OmniLog respiration curve” value in test [1] (setting [5]) is 8820 ± 470. The DuctApe activity index in test [2] (setting [5]) was 8.67 (active).
Turning to `CSC[C@H](N)C(=O)O` [S-Methyl-L-Cysteine], in test [1] (setting [4]), the “area under OmniLog respiration curve” value came out at 17.8 ± 23. Besides, in test [2] (setting [4]), the DuctApe activity index is 0.333 (inactive).
Take `O=C(O)[C@@H](O)[C@H](O)C(=O)O` [D-Tartaric acid]: the “area under OmniLog respiration curve” value in test [1] (setting [6]) turned out to be 8.46 ± 6.5. The DuctApe activity index in test [2] (setting [6]) is 0 (inactive).
In the case of `O=C(O)CCC(=O)O` [Succinic acid], the “area under OmniLog respiration curve” value in test [1] (setting [6]) is 9020 ± 680. Also, the DuctApe activity index in test [2] (setting [6]) is 8.67 (active).
Take `NCC(=O)N[C@@H](CC(N)=O)C(=O)O`: the “area under OmniLog respiration curve” value in test [1] (setting [3]) is 8340 ± 1500. Also, the DuctApe activity index in test [2] (setting [3]) is 8 (active).
Turning to `OC[C@H]1O[C@@H](O[C@@H]2[C@@H](CO)OC(O)(CO)[C@H]2O)[C@H](O)[C@@H](O)[C@H]1O` (mixture of isomers) [Lactulose], in test [1] (setting [7]), the “area under OmniLog respiration curve” value came to 8170 ± 840. Besides, the DuctApe activity index in test [2] (setting [7]) was 8 (active).
On to `O=S(=O)(O)SSS(=O)(=O)O` [Tetrathionate], for which, in test [1] (setting [4]), the “area under OmniLog respiration curve” value was found to be 7150 ± 120. In test [2] (setting [4]), the DuctApe activity index was 7.67 (active).
For `OC[C@H]1O[C@@H](O[C@H]2[C@H](O)[C@@H](O)[C@@H](O)O[C@@H]2CO)[C@H](O)[C@@H](O)[C@H]1O` [a-D-Lactose], in test [1] (setting [7]), the “area under OmniLog respiration curve” value was determined as 7580 ± 630. Also, the DuctApe activity index in test [2] (setting [7]) is 7.67 (active).
Turning to `O=S(=O)(O)CCO` [2-Hydroxyethane Sulfonic acid], in test [1] (setting [4]), the “area under OmniLog respiration curve” value worked out at 7790 ± 450. For the same compound, in test [2] (setting [4]), the DuctApe activity index was 8 (active).
As for `O=P1(O)OP(=O)(O)OP(=O)(O)O1` [Trimetaphosphate], the “area under OmniLog respiration curve” value in test [1] (setting [5]) is 9730 ± 800. For the same compound, the DuctApe activity index in test [2] (setting [5]) is 9 (active).
In the same order, the values of `NCCOP(=O)(O)O` [O-Phosphoryl-Ethanolamine] are 8740 ± 290 and 8.67 (active).
As to `O=c1cc[nH]c(=O)[nH]1` [Uracil], the “area under OmniLog respiration curve” value in test [1] (setting [3]) turned out to be 103 ± 170. For the same compound, the DuctApe activity index in test [2] (setting [3]) was 0 (inactive).
As for `CCC(=O)C(=O)O` [a-Ketobutyric acid], in test [1] (setting [6]), the “area under OmniLog respiration curve” value worked out at 800 ± 760. Besides, the DuctApe activity index in test [2] (setting [6]) was 1.67 (inactive).
Consider `OCC1(O)OC[C@@H](O)[C@H](O)[C@@H]1O` (stereo partly drawn) [D-Tagatose], for which the “area under OmniLog respiration curve” value in test [1] (setting [7]) is 6560 ± 520. In addition, the DuctApe activity index in test [2] (setting [7]) is 7.33 (active).
As for `NC=O` [Formamide], the “area under OmniLog respiration curve” value in test [1] (setting [3]) came to 38.4 ± 58. Further, the DuctApe activity index in test [2] (setting [3]) is 0 (inactive).
As to `CCCCCN` [N-Amylamine], the “area under OmniLog respiration curve” value in test [1] (setting [3]) is 12.9 ± 14. Also, in test [2] (setting [3]), the DuctApe activity index is 0 (inactive).
Take `OC[C@H]1O[C@H](OC[C@H]2O[C@H](OC[C@H]3O[C@H](O[C@]4(CO)O[C@H](CO)[C@@H](O)[C@@H]4O)[C@H](O)[C@@H](O)[C@@H]3O)[C@H](O)[C@@H](O)[C@H]2O)[C@H](O)[C@@H](O)[C@H]1O` [Stachyose]: the “area under OmniLog respiration curve” value in test [1] (setting [7]) was found to be 433 ± 380. Moreover, the DuctApe activity index in test [2] (setting [7]) was 1.33 (inactive).
For the compound `Nc1ncnc2c1ncn2[C@@H]1O[C@H](CO)[C@@H](O)[C@H]1OP(=O)(O)O` [Adenosine 2`-Monophosphate], in test [1] (setting [5]), the “area under OmniLog respiration curve” value worked out at 9880 ± 610. In addition, the DuctApe activity index in test [2] (setting [5]) was 9 (active).
For `OC[C@@H](O)[C@@H](O[C@@H]1O[C@H](CO)[C@H](O)[C@H](O)[C@H]1O)[C@H](O)[C@@H](O)CO` [D-Lactitol], the “area under OmniLog respiration curve” value in test [1] (setting [7]) came to 5600 ± 540. The DuctApe activity index in test [2] (setting [7]) is 7 (active).
With `NCCN` [Ethylenediamine], the “area under OmniLog respiration curve” value in test [1] (setting [3]) came to 4.72. In addition, in test [2] (setting [3]), the DuctApe activity index was 0 (inactive).
As to `C[C@@H]1OC(O)[C@H](O)[C@H](O)[C@H]1O` (stereo partly drawn) [L-Rhamnose], the “area under OmniLog respiration curve” value in test [1] (setting [7]) was found to be 6960 ± 610. For the same compound, the DuctApe activity index in test [2] (setting [7]) was 7.33 (active).
As for `CO[C@H]1O[C@H](CO)[C@H](O)[C@H](O)[C@H]1O` [a-Methyl-D-Galactoside], the “area under OmniLog respiration curve” value in test [1] (setting [7]) was 8070 ± 460. In test [2] (setting [7]), the DuctApe activity index was 8 (active).
For `O=S1(=O)CCCC1` [Tetramethylene Sulfone], in test [1] (setting [4]), the “area under OmniLog respiration curve” value is 615 ± 500. Moreover, the DuctApe activity index in test [2] (setting [4]) was 0 (inactive).
